Source: PubChem (Buhrlage Lab, Dana-Farber Cancer Institute and Novartis Institutes for BioMedical Research (Cambridge, Mass))
USP10 block: blocks human USP10 ubiquitin-rhodamine cleavage | AID 1645856 | 47,000 compounds, 1.1% hits | purified USP10, Ub-rhodamine fluorescence, 60 min | inhibition, % at 20 µM
USP7 block: blocks human USP7 ubiquitin-rhodamine cleavage; Q93009; inhibition, % at 20 µM; purified USP7, Ub-rhodamine cleavage fluorescence; 47,000 compounds, 0.3% hits
USP8 block: human USP8 deubiquitinase inhibition | 47,000 compounds, 4.2% hits | purified USP8, Ub-rhodamine cleavage fluorescence, 30 min | P40818 | AID 1645853 | inhibition, % at 20 µM
UCHL1 inh: human UCHL1 deubiquitinase inhibition. P09936. purified UCHL1, Ub-rhodamine cleavage fluorescence. inhibition, % at 20 µM. 47,000 compounds, 0.2% hits. AID 1645859
Numbers without * were called inactive. Hits are enriched below; roughly 4.6% of the tested compounds scored in any of these assays. No stated cut-off is given here; in the data, active means inhibition above about 30%; inactive means the rest.

What do the screens show for `O=C(Cc1coc2cc3c(cc12)CCC3)NC(Cc1ccccc1)c1nc2ccccc2[nH]1` (configuration not stated)?
USP10 block: 0; USP7 block: -4; USP8 block: 66*; UCHL1 inh: 2

How did CCN(CC)c1ccc(NC(=O)c2cc(=O)[nH]c3ccccc23)cc1 do in these assays?
USP10 block: -2; USP7 block: 3; USP8 block: 17; UCHL1 inh: -1

How did COC(=O)c1ccc(Nc2cc(C)nc3cc(C(F)(F)F)ccc23)cc1 do in these assays?
USP10 block: 27; USP7 block: 5; USP8 block: 35*; UCHL1 inh: 3

What do the screens show for `Cc1nc(-c2ncc[nH]2)cc(C2CCCCN2Cc2ccccn2)n1` (configuration not stated)?
USP10 block: -1; USP7 block: 4; USP8 block: -1; UCHL1 inh: 1

How did O=C(Nc1ccc(F)cc1)c1ccc(-c2ccc(N3CCCC3)nn2)cc1 do in these assays?
USP10 block: 0; USP7 block: 4; USP8 block: 49*; UCHL1 inh: 3

What do the screens show for `CN1CCN(CCNC(=O)C2CCCN(c3nc4cccnc4n(C)c3=O)C2)CC1` (configuration not stated)?
USP10 block: -1; USP7 block: 0; USP8 block: 8; UCHL1 inh: 1

What do the screens show for `CC(C)(C)c1ccc(C2CC(=O)C3=C(C2)Nc2ccccc2N(C(=O)CCC(=O)O)C3c2cccc([N+](=O)[O-])c2)cc1` (configuration not stated)?
USP10 block: 33*; USP7 block: -10; USP8 block: -74; UCHL1 inh: -1

Results for COc1ccc(C)cc1NC(=O)COc1ccc2c(c1)OCO2 ?
USP10 block: 4; USP7 block: 3; USP8 block: 37*; UCHL1 inh: -1

How did Cc1cccc(CNC(=O)C2CCCN(S(=O)(=O)N3CCCCC3)C2)c1 (configuration not stated) do in these assays?
USP10 block: -1; USP7 block: 4; USP8 block: 32*; UCHL1 inh: 5

How did O=C1COc2ccc(C(=O)NCc3ccc4c(c3)OCO4)cc2N1 do in these assays?
USP10 block: 2; USP7 block: 3; USP8 block: 2; UCHL1 inh: 1

How did Cc1cccc(NC(=O)CNC(=O)c2ccc(-c3noc(C4CCCC4)n3)cc2)c1C do in these assays?
USP10 block: 59*; USP7 block: 18; USP8 block: 0; UCHL1 inh: 3

What do the screens show for `Cc1ccc(Nc2nc(C(=O)NCc3ccc4c(c3)OCO4)cc3occc23)cc1Cl`?
USP10 block: 7; USP7 block: -14; USP8 block: 76*; UCHL1 inh: 5

Results for O=C(Nc1cccc2ccccc12)C1CCCN(S(=O)(=O)Cc2ccccc2)C1 (configuration not stated) ?
USP10 block: 9; USP7 block: 6; USP8 block: 32*; UCHL1 inh: 3

How did COc1ccc(C)cc1NC(=O)Nc1nnc(CC(=O)N2CCOCC2)s1 do in these assays?
USP10 block: -7; USP7 block: 3; USP8 block: -1; UCHL1 inh: -1

How did Cc1cnc(NC(=O)c2ccccc2-c2ccccc2)s1 do in these assays?
USP10 block: 3; USP7 block: 0; USP8 block: 4; UCHL1 inh: 1

What do the screens show for `Cc1cc(C)cc(C(=O)N2CCc3c(c(-c4nc(-c5ccccc5)no4)nn3C)C2)c1`?
USP10 block: 0; USP7 block: 4; USP8 block: -7; UCHL1 inh: 6

Results for O=C(NCc1ccc(F)cc1F)c1c(O)c2cnn(-c3ccc(F)cc3)c2[nH]c1=O ?
USP10 block: -2; USP7 block: -78; USP8 block: -192; UCHL1 inh: -5

What do the screens show for `COc1cc(NC(=O)c2ccc3c(c2)OCO3)ccc1-c1cc2ccccc2oc1=O`?
USP10 block: 29; USP7 block: 25; USP8 block: 69*; UCHL1 inh: 5

How did CCOc1ccc(NC(=O)Cn2c(=O)n(CCCCCC(=O)NCc3ccc(F)cc3)c(=O)c3sccc32)cc1 do in these assays?
USP10 block: 51*; USP7 block: 29; USP8 block: 69*; UCHL1 inh: 6

Results for CCn1c(CN2CCc3ccccc3C2)nc2cc(S(=O)(=O)N(C)C)ccc21 ?
USP10 block: -5; USP7 block: 4; USP8 block: 79*; UCHL1 inh: 0

What do the screens show for `C=C1C=C(CCC(=O)O)C(=O)OC1/C=C/C=C/C` (configuration not stated)?
USP10 block: 95*; USP7 block: 78*; USP8 block: 98*; UCHL1 inh: 81*

What do the screens show for `O=C(Nc1ccc2c(c1)OCCO2)c1cnc(N2CCOCC2)nc1`?
USP10 block: 1; USP7 block: -6; USP8 block: -4; UCHL1 inh: 1

What do the screens show for `COc1ccccc1NC(=O)Nc1ccc(NC(=O)c2ccccc2O)cc1`?
USP10 block: 15; USP7 block: 9; USP8 block: 85*; UCHL1 inh: 0
